Assay results: PubChem BioAssay AID488847 (NMMLSC, 2010)
In all, about 330,000 compounds went through this assay and about 1,900 (0.58%) were called active.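 How the source made its calls: active means inhibition of aptamer binding above 40%, roughly 3 SD of noise, on plates passing a quality check; inactive means the rest.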 The full list was thinned out, with actives kept by preference.

biological target: Beta-adrenergic receptor kinase 1 (Homo sapiens) (UniProt P25098); test: compounds blocking aptamer binding on GRK2 – biochemical, human GRK2, bead flow cytometry, HTS, primary screen (AID 488847); conditions: FAM-aptamer displacement from GRK2, at 10 µM, stronger effect = higher value;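 further: median bead fluorescence of bound FAM aptamer so fluorescent compounds give negative values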
Sequence (P25098 whole entry, looked up): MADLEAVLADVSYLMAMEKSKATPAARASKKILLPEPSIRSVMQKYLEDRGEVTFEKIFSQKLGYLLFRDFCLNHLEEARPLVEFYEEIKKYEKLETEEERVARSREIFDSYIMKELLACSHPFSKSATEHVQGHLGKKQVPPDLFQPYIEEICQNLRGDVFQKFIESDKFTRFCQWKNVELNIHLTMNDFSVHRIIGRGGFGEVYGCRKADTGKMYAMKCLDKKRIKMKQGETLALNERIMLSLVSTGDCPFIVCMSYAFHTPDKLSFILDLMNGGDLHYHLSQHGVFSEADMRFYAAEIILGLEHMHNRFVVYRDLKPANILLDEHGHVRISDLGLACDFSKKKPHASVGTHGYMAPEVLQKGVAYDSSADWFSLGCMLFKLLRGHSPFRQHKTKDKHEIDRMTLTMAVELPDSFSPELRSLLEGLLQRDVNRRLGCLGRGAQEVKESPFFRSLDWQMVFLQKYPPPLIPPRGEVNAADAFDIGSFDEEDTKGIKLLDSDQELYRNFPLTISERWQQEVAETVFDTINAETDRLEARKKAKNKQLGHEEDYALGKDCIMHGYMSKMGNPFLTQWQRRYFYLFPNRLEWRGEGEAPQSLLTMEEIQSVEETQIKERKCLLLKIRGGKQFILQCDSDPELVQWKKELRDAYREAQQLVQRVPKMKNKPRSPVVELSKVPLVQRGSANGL

| SMILES | inhibition of aptamer binding |
| --- | --- |
| O=C1NC(=O)N(Cc2ccco2)C(=O)/C1=C\c1ccc(-c2ccc(F)cc2)o1 | 15% (inactive) |
| COc1ccc(N2C(=O)/C(=C/c3ccco3)C(=O)NC2=S)cc1 | 96% (active) |
| Cc1c(C(=O)O)cccc1-n1c(C)cc(/C=C2\C(=O)NC(=O)N(c3ccc4c(c3)OCO4)C2=O)c1C | 75% (active) |
| COc1ccc(Br)cc1CNCCc1cccc(Cl)c1 | 0% (inactive) |
| Cc1ccc(-n2c(C)cc(/C=C3\C(=O)NC(=O)N(C)C3=O)c2C)cc1C | 3% (inactive) |
| CC[N+]1(C)CCCC(OC(=O)C(O)(c2ccccc2)c2ccccc2)C1 (stereo not given) | 0% (inactive) |
| CN(C)CC1CCCCC1OC(=O)c1ccc(Cl)c(Cl)c1 (stereo not given) | 0% (inactive) |
| O=C1NC(=O)C(C/C=C/c2ccccc2)C(=O)N1 | 1% (inactive) |
| Cc1cc(C=C2C(=O)NC(=O)NC2=O)c(C)n1-c1ccncc1 | 2% (inactive) |
| O=C1NC(=O)N(Cc2ccco2)C(=O)/C1=C\c1cccn1CCOc1ccccc1 | 5% (inactive) |
